Here are results for seven sequences from the supplement of paper PMC6555819.

What all share (assay): PBM binding z-score (relative to random genomic background probes); higher = stronger binding; sequences stand for … in GC…GCGATTGACAGCGTAGAATGAAGG
The test system of assay [1] is FXR:RXRa (NR concentration 270 nM, RXRa partner concentration 90 nM). The procedure, abridged:
(§1)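 Binding z-scores take random background probes as their reference. They come from custom Agilent 4×180K protein-binding microarrays incubated 1 h with ligand-free nuclear receptor dimers, with antibodies against each partner (one per run) detecting binding. Scanned fluorescence was regression-normalized.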

Assay [2] concerns LXRa:RXRa (NR concentration 270 nM, RXRa partner concentration 90 nM). The procedure, abridged: as §1
Assay [3] relates to LXRa homodimer (NR concentration 270 nM). An outline of the steps:
as §1

Assay [4] has as its system LXRb:RXRa (NR concentration 270 nM, RXRa partner concentration 90 nM). An outline of the steps: as §1
For assay [5], the system named is LXRb homodimer (NR concentration 270 nM). An outline of the steps: as §1
Assay [6] deals with PPARa:RXRa (NR concentration 270 nM, RXRa partner concentration 90 nM). The procedure, abridged: as §1
For assay [7], the system named is PPARg:RXRa (NR concentration 180 nM, RXRa partner concentration 90 nM). An outline of the steps:
as §1

For assay [8], the system named is PPARg:RXRa 270nM:90nM, anti-RXR (NR concentration 270 nM, RXRa partner concentration 90 nM). The procedure, abridged:
as §1

The subject of assay [9] is PPARg:RXRa 30nM:10nM, anti-RXR (NR concentration 30 nM, RXRa partner concentration 10 nM). The procedure, abridged: as §1
For assay [10], the system named is PPARg:RXRa 90nM:30nM, anti-RXR (NR concentration 90 nM, RXRa partner concentration 30 nM). An outline of the steps:
as §1

In assay [11] the test system is PPARg:RXRa DBDmut IVT, anti-RXR (DBD mutation: RXRa K156A/R161A, NR concentration 270 nM, RXRa partner concentration 90 nM). An outline of the steps: as §1
The test system of assay [12] is PPARg:RXRa IVT, anti-PPARg (NR concentration 270 nM, RXRa partner concentration 90 nM). An outline of the steps:
as §1

Assay [13] concerns PPARg DBDmut:RXRa IVT, anti-PPARg (DBD mutation: PPARg1 K132A/R137A, NR concentration 270 nM, RXRa partner concentration 90 nM). The procedure, abridged: as §1
Assay [14] has as its system PPARg DBDmut IVT, anti-PPARg (DBD mutation: PPARg1 K132A/R137A, NR concentration 270 nM). The procedure, abridged:
as §1

The subject of assay [15] is PPARg homodimer (NR concentration 180 nM). The procedure, abridged: as §1
Assay [16] relates to PXR:RXRa (NR concentration 270 nM, RXRa partner concentration 90 nM). The procedure, abridged: as §1
Assay [17] relates to PXR homodimer (NR concentration 270 nM). An outline of the steps:
as §1

Assay [18] concerns RARa:RXR (NR concentration 270 nM, RXRa partner concentration 90 nM). The procedure, abridged: as §1
For assay [19], the system named is RARa homodimer (NR concentration 270 nM). The procedure, abridged:
as §1

Assay [20] relates to RARb:RXRa (NR concentration 270 nM, RXRa partner concentration 90 nM). The procedure, abridged: as §1

With AGAATGAGCTTAAGATCAGGGAAACAGAATACAT, the PBM binding z-score in assay [1] is -0.576; in [2], -0.745; in assay [3], -0.372; in [4], -0.637; in [5], -0.597; in assay [6], -0.434. Besides, the PBM binding z-score in [7] is 0.541; in assay [8], -0.0832; in assay [9], 0.137; in [10] it was 0.036; in assay [11] it was -0.826; in assay [12], -0.493. Further, the PBM binding z-score is 0.133 in [13]; 0.568 in [14]; -0.142 in assay [15]; -0.393 in assay [16]; -0.0876 in [17]; 0.0208 in assay [18]. Moreover, the PBM binding z-score in [19] is -0.0937; in [20] it was -0.502.
Turning to TGTCAAAGTTCAAAGGTAACGTCAGTATCCACAC, the PBM binding z-score in [1] turned out to be 7.51; in assay [2] it was 6.72; in assay [3], 4.98; in [4], 4.84; in assay [5], 1.79; in [6], 5.79. Also, the PBM binding z-score worked out at 8.85 in assay [7]; 7.88 in assay [8]; 5.71 in [9]; 7.79 in assay [10]; 0.357 in assay [11]; 4.74 in [12]. Further, the PBM binding z-score in assay [13] was determined as 1.94; in [14] it was 1.89; in [15] it was 4.29; in assay [16], 5.89; in assay [17] it was 3.43; in assay [18], 6.36. Also, the values for the PBM binding z-score in assay [19] and in assay [20] were 0.737 and 5.36, respectively.
Turning to CCTTACGGCTCACTCCAGGTTATAGCATCGGAGT, the PBM binding z-score in [1] was 0.29; in assay [2] it was 0.942; in assay [3], 1.31; in [4] it was 0.0567; in [5], 0.303; in assay [6], -0.0224. Also, the PBM binding z-score in assay [7] is 0.265; in [8], -0.277; in assay [9] it was 0.181; in assay [10], -0.238; in assay [11], 0.594; in assay [12], -0.0865. Moreover, the PBM binding z-score in [13] is -0.339; in assay [14] it was -0.313; in [15], 0.301; in assay [16], -0.0761; in assay [17] it was 0.257; in assay [18] it was 0.372. For the same sequence, the PBM binding z-score in [19] was 0.095; in assay [20] it was 0.00286.
For the sequence CCTACTGGGCCATGCAGAGGTCATTGATCATATG, the PBM binding z-score in [1] was 2.63; in assay [2], 3.58; in assay [3], 4.68; in assay [4], 3.51; in assay [5], -0.363; in [6] it was 3.84. Besides, the PBM binding z-score in assay [7] stood at 2.51; in [8] it was 3.33; in assay [9], 1.11; in assay [10] it was 2.41; in assay [11], 3.41; in [12], 4.39. For the same sequence, the PBM binding z-score in assay [13] is 0.533; in assay [14] it was 0.384; in [15], 2.69; in assay [16] it was 5; in assay [17] it was 1.62; in [18] it was 4.75. Also, the PBM binding z-score amounted to 0.229 in assay [19] and 3.05 in assay [20].
As to GCTAGCAGGTCATTTGGGTCACTCAATGACGGGC, the PBM binding z-score in assay [1] came out at 5.14; in [2], 3.76; in assay [3] it was 2.34; in assay [4] it was 3.32; in [5] it was 0.927; in assay [6] it was 4.37. In addition, the PBM binding z-score in [7] worked out at 3.89; in assay [8], 4.06; in [9], 1.29; in assay [10], 2.66; in [11], 3.89; in [12], 4.84. The PBM binding z-score is 0.133 in assay [13]; -0.577 in [14]; 1.31 in assay [15]; 3.98 in assay [16]; 4.92 in assay [17]; 3.92 in assay [18]. Besides, the PBM binding z-score in assay [19] stood at 0.247; in [20] it was 3.94.
For ATATGTAGGTTAGATGGGGTCATTCAGACTAGGC, the PBM binding z-score in [1] was 4.98; in assay [2] it was 5.67; in assay [3], 3.54; in assay [4], 4.97; in [5], 1.56; in [6], 5.11. The PBM binding z-score was 5.98 in [7]; 5.22 in assay [8]; 2.6 in assay [9]; 4.55 in [10]; 6.56 in assay [11]; 6.05 in assay [12]. Further, the PBM binding z-score in [13] is 2.97; in [14] it was 2.15; in assay [15] it was 2.79; in assay [16], 6.56; in assay [17], 4.01; in [18], 6.01. Besides, the PBM binding z-score is 1.98 in [19] and 2.93 in assay [20].
On to ATCGAAAGGTCGACGAGGTGAATATACACCGTTT, for which the PBM binding z-score in [1] was 5.37; in [2], 3.82; in [3], 0.162; in assay [4], 3.31; in assay [5], 0.511; in assay [6] it was 4.54. Further, the PBM binding z-score in assay [7] worked out at 3.21; in assay [8], 3.62; in [9] it was 1.4; in assay [10], 2.47; in [11], 0.98; in assay [12] it was 2.07. Besides, the PBM binding z-score in assay [13] amounted to 1.87; in assay [14] it was 0.44; in assay [15] it was 2.04; in assay [16], 3.88; in assay [17], 1.24; in assay [18], 4.49. For the same sequence, the PBM binding z-score turned out to be 1.02 in assay [19] and 3.94 in assay [20].
